Source: PubChem BioAssay (NCI)
This is part of a sample that, as a whole, favours compounds with a hit. Of some 83,000 tested, about 20% had one in any assay.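 Interpretation: 100, growth as untreated; towards 0, rising growth inhibition; 0, no net growth; 0 to -100, cell death. Compounds scoring below 10 were considered active.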 Values without a mark were called inactive. The source made the active and inactive calls.

Columns and labels:
Assay in all cases: NCI-60 one-dose screen, 48 h (100 = growth as untreated, 0 = no growth, -100 = all killed)
Details in all cases: 10 µM unless noted
[1] = test system: SR leukemia
[2] = test system: RPMI-8226 leukemia
[3] = test system: OVCAR-8 ovarian
[4] = test system: OVCAR-5 ovarian
[5] = test system: OVCAR-4 ovarian
[6] = test system: SK-OV-3 ovarian
[7] = test system: IGROV1 ovarian
[8] = test system: OVCAR-3 ovarian
[9] = test system: HS 578T breast
[10] = test system: NCI/ADR-RES ovarian

Row | Structure (SMILES) | growth [1] | growth [2] | growth [3] | growth [4] | growth [5] | growth [6] | growth [7] | growth [8] | growth [9] | growth [10]
1 | COP(=O)(OC)C(C)(C)CC(=O)CC(C#N)(C#N)C(C#N)C#N | 95.5% | 87.8% | 105% | 94.4% | 116% | 101% | 110% | 114% | 104% | 98.4%
2 | CCOC(=O)c1[nH]c(=O)c2c(C)nc(-c3ccccc3)cc2c1O | 97% | 93.8% | 109% | 106% | 117% | 108% | 1.43% (active) | 105% | 98.4% | 
3 | C=C1C(=O)O[C@H]2[C@H]1CC/C(COC(=O)CCSCCC(=O)OC/C1=C/CC[C@@]3(C)O[C@H]3[C@H]3OC(=O)C(=C)[C@@H]3CC1)=C\CC[C@@]1(C)O[C@@H]21 | -15.8% (active) | -27% (active) | 9.02% (active) | -6.34% (active) | 41.7% | 93.6% | -17.3% (active) | -68.8% (active) | 19.4% | 53.4%
4 | C#CCOc1ccc2ncnc(Nc3cccc(NC(=O)C=C)c3)c2c1 | 17.1% | 80.2% | 45.8% | 89.6% | 76% | 60.6% | 33.8% | 60.6% | 67.3% | 
5 | COc1ccccc1NC(=O)Cn1cc(CN2CCN(c3ccnc4cc(Cl)ccc34)CC2)nn1 | 92.1% | 50.9% | 93.4% | 82.9% | 94.1% | 86.6% | 90.6% | 101% | 88.5% | 
6 | CCCC(=O)NC(c1ccc2c(c1)OCO2)c1ccc2cccnc2c1O (centres undefined) | -16.1% (active) | 13.1% | 9.28% (active) | 34.2% | 14.5% | 14.8% | 5.54% (active) | 36.9% | 58.6% | 
7 | COc1ccc(/C=C2\C(=O)N=C3N2NC(c2cc(Br)ccc2O)C=C(C)N3c2ccccc2)cc1 (centres undefined) | 102% | 91.5% | 98.1% | 104% | 96.5% | 99.6% | 91% | 103% | 95.9% | 
8 | C=C(C)[C@@H]1CC[C@]2(C(=O)OC)CC[C@]3(C)[C@H](CC[C@@H]4[C@@]5(C)C/C(=C/NC(N)=S)C(=O)C(C)(C)[C@@H]5CC[C@]43C)[C@@H]12 | 81.6% | 69.6% | 97.5% | 118% | 84.2% | 97.7% | 70.6% | 88.5% | 91.7% | 
9 | COc1ccc(C(=O)Nc2ncc(Cc3ccc(F)cc3)s2)cc1 | 11.1% | 15.9% | 27.6% | 29.6% | 48.9% | 44.6% | 18.3% | -22.2% (active) | 31.7% | 
10 | COC(=O)[C@H]1CCCN1C[C@@H](O)CN1C(=O)/C(=C\c2cc(OC)c(OC)c(OC)c2)c2ccccc21 | 78% | 91.4% | 92.1% | 123% | 90.6% | 108% | 102% | 105% | 99.6% | 102%
11 | Cn1cccc1C(=O)C1C(c2cccc([N+](=O)[O-])c2)C2C3CCCCC3CN2C12C(=O)Nc1ccc(Cl)cc12 (centres undefined) | 5.9% (active) | 19.6% | 63.8% | 68.1% | 70.5% | 70.1% | 8.94% (active) | 70.2% | 55.7% | 
12 | CC(=O)N1N=C(c2ccc(Nc3nc(Nc4ccc(Cl)cc4)nc(Nc4ccc(Cl)cc4)n3)cc2)CC1c1ccco1 (centres undefined) | 64.9% | 34.5% | 83.2% | 105% | 97.3% | 124% | 89.4% | 104% | 114% | 
13 | Cc1nc2ncnc(Cl)c2[nH]1 | 98.3% | 82.4% | 95.4% | 109% | 106% | 105% | 106% | 108% | 110% | 
14 | Cc1nc2c(=O)[nH]c(SCC(=O)Nc3cccc(F)c3)nc2[nH]c1=O | 132% | 110% | 103% | 103% | 101% | 115% | 108% | 111% | 101% | 
15 | CCc1ccc(C(=O)/C=C/C23c4ccccc4C(c4ccccc42)C2C(=O)NC(=O)C23)cc1 (centres undefined) | 0.497% (active) | -35.1% (active) | -20% (active) | 15.7% | 37.5% | 38.6% | 0.604% (active) | -59.7% (active) | 41% | 
16 | C/C(Nc1ccc(Cl)c(Cl)c1)=C1\CCOC1=O | 83.6% | 61.3% | 102% | 87.5% | 72.4% | 121% | 83.8% | 100% | 98% | 
17 | O=C1/C(=C/c2cccs2)SC(=S)N1CCCN1CCOCC1 | 92.5% | 97.9% | 96% | 105% | 89.1% | 99.4% | 97% | 113% | 98.7% | 
18 | CC(C)OC(=O)c1ccc2[nH]c(O)c(C(=Nc3ccc(N(C)C(=O)CN4CCN(C)CC4)cc3)c3ccccc3)c2c1 | -20.3% (active) | -28.9% (active) | -37.4% (active) | -36.2% (active) | -72.3% (active) | -81.6% (active) | -39.2% (active) | -75.7% (active) | -7.07% (active) | 
19 | O=C(Nn1c2c(sc1=NCc1ccccc1)C(=O)c1ccccc1C2=O)c1cc2ccc1CCc1ccc(cc1)CC2 | 48.3% | 59% | 46.3% | 118% | 47.7% | 72.9% | 53% | 51.1% | 72.2% | 
20 | Cc1nnc(-n2c(O)cc(=O)n(-c3ccccc3)c2=S)nc1/C=C/c1ccc(N(C)C)cc1 | 36.2% | 16.1% | 53.3% | 82.7% | 50.3% | 45.6% | 58.1% | 44.3% | 47.8% | 44.6%
21 | CC(C)CCC[C@@H](C)[C@H]1CC[C@H]2[C@@H]3CC=C4C[C@@H](C(C(=O)O)C(=O)O)CC[C@]4(C)[C@H]3CC[C@]12C | -39.7% (active) | -26.9% (active) | -19.8% (active) | 45.2% | 0.439% (active) | -5.5% (active) | -35.5% (active) | -73.5% (active) | -12.7% (active) | -1.29% (active)
22 | O=C(c1ccc(-c2nc(CSc3nc4ccccc4s3)no2)cc1)N1CCSCC1 | 43% | 47.2% | 43% | 117% | 69.5% | 72.6% | 77.6% | 78.8% | 106% | 
23 | CCS/C(Nc1ccccc1)=C(\C#N)C(=O)N/N=C/c1ccc(Cl)cc1Cl | 19.5% | 9.68% (active) | 28.6% | 72.5% | 56.5% | 15.5% | 49.1% | 1.46% (active) | -6.44% (active) | 10.8%
24 | O=C1N(Cc2ccccc2Cl)c2ccccc2C12NN=C(c1cccc(Cl)c1)S2 (centres undefined) | -1.58% (active) | 30.5% | -23.5% (active) | 9.45% (active) | -13.9% (active) | -5.89% (active) | 20.2% | 4.87% (active) | 3.21% (active) | 
25 | CCOC(=O)c1c(C)nc2c(c1N)CC(=O)N2Cc1cc(F)cc(Cl)c1 | 75.3% | 71.7% | 95.9% | 97.5% | 67.5% | 115% | 102% | 93.8% | 108% | 
26 | COC(=O)c1cc(-c2ccccc2)[nH]c1N/N=C/c1c(Cl)cccc1Cl | -9.18% (active) | -12.7% (active) | 15.4% | 21.9% | 64.5% | 24.4% | -44.5% (active) | -76.7% (active) | -30.4% (active) | 
27 | CCN1CC(=O)N(/N=C2\C(=O)Nc3ccccc32)C1=S | 83.1% | 96% | 95.4% | 97.2% | 97.2% | 78.4% | 55.3% | 98.1% | 83% | 
28 | CCCCNc1ccc(C#N)c(OCCN(CC)CC)c1 | 93.8% | 93.3% | 100% | 97.4% | 105% | 102% | 105% | 109% | 123% | 98.4%
